# From PubChem BioAssay (Tox21)
# Values joined by “and” are separate entries in the source; they are usually repeats but may differ in a detail not shown here. Identical values can stand only once. Records with an inconclusive call do not appear. A call without a number means that no potency is given here. More than one record can exist for a structure, and the calls need not agree. Active and inactive are the calls of the source. The call rests on the fitted dose curve; in most records, active means well fitted inhibition curve with a large enough effect in the repeat runs; inconclusive means weak or mixed curves; inactive means no such curve, though single readings can be large or run the other way.
# Target: Cytochrome P450 3A4 (Homo sapiens) (UniProt P08684)
# Test: Cytochrome P450 Family 3 Subfamily A Member 4 (CYP3A4) small molecule antagonists: luciferase reporter qHTS assay (AID 1671201); further: nearly all actives have a fitted effect of over 50% in size
# Details: P450-Glo CYP3A4 enzyme, luciferin luminescence, 1 h; series mostly up to 115 µM
# How it was run: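 Setup: enzyme-substrate mix, compound pin transfer, 10 min RT. Reaction: NADPH regeneration solution, 1 h RT. Readout: detection reagent stops turnover, luminescence measured after 20 min, expressed in relative luminescence units.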
# Potency means the concentration at half of the fitted maximal effect.
# Sequence of Cytochrome P450 3A4 (Homo sapiens) (P08684 whole entry, looked up): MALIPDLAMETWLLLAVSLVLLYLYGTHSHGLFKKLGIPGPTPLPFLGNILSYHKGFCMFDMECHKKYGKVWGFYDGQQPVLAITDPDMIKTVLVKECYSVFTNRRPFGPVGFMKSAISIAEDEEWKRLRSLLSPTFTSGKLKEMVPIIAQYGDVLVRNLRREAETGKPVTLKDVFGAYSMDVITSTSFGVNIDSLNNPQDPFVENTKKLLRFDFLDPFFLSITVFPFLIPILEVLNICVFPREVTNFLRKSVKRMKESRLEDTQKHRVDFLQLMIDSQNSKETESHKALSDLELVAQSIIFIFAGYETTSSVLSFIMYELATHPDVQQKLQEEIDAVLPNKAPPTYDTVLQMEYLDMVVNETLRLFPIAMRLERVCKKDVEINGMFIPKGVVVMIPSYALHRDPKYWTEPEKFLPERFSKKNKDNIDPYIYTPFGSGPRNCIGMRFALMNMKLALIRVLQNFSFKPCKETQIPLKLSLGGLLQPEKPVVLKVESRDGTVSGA
row,SMILES,Potency
1,CC(O)COCC(C)O (stereo not drawn),inactive
2,CC(c1cc2ccccc2s1)N(O)C(N)=O (stereo not drawn),20 µM (active)
3,Cc1ccc(S(N)(=O)=O)cc1,28.1 µM (active) and inactive
4,CCC(O)OCCCOC (stereo not drawn),inactive
5,CCCCCC1=CCCC1=O,inactive
6,C[Si](O[Si](C)(C)C)O[Si](C)(C)C,inactive
7,CCCC(C)=O,inactive
8,CC1=C(C)S(=O)(=O)CCS1(=O)=O,inactive
9,CCCCCCCCCCCCCCCO,inactive
10,Cc1cccnc1,inactive
11,O=C(O)c1cc(=O)c2c(OCC(O)COc3cccc4oc(C(=O)O)cc(=O)c34)cccc2o1,inactive
12,CCCCCC/C(C=O)=C\c1ccccc1,inactive
13,Fc1ccc(Br)cc1,inactive
14,COc1ccc(NC(C)=O)cc1N,inactive
15,CCCCCCCCC/C=C/CC1CC(=O)OC1=O (stereo not drawn),inactive
16,CN(C)CCC(c1ccccc1)c1ccccn1 (stereo not drawn),inactive
17,O=c1[nH]c(=O)n([C@H]2CCCO2)cc1F,inactive
18,CC1=CCC2CC1C2(C)C (stereo not drawn),inactive
19,O=C(O)c1ccccc1C(c1ccc(O)cc1)c1ccc(O)cc1,inactive
20,CCCCCCCCCCCCc1ccccc1,inactive
21,c1ccc2scnc2c1,inactive
22,OC[C@H]1O[C@@](CO)(O[C@H]2O[C@H](CO)[C@@H](O)[C@H](O)[C@H]2O)[C@@H](O)[C@@H]1O,inactive
23,CC(=O)CC(=O)Nc1ccccc1C,inactive
24,c1ccc(OCCOc2ccccc2)cc1,inactive
25,CCCCC(CC)CO (stereo not drawn),inactive
26,CSCCC=O,inactive
27,O=C=NCCCCCCN=C=O,inactive
28,C=CCOC(=O)c1ccccc1C(=O)OCC=C,3.12 µM (active) and 6.33 µM (active)
